Bioassay records from PubChem BioAssay.
Most compounds without a hit are left out; they make up all but 2.4% or so of the library.
HEK293 tox = cytotoxicity counter-screen for GLP-1 receptor inverse agonists. 410,000 tested, 0.13% active. Potency, µM (doses to about 38.3 µM), most hits filed as inhibitors. HEK293 cAMP-luciferase reporter cells, luminescence, 24 h;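 also: loss of luciferase light is scored as toxicity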
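A 23 nL compound transfer followed 12 hours of cell culture at 37 deg C; exposure then lasted 24 hr. Luciferase assay detection reagent was dispensed and plates read for luminescence after a 12 min room-temperature wait.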
TRHR PAM = allosteric enhancers of human TRH receptor; P34981; TRHR cells, fluo-8 calcium fluorescence, EC20 TRH enhancement; enhancement, % at 2 µM; 360,000 tested, 0.66% active; AID 493056; in the data active = enhancement above about 30%
Target sequence (P34981 whole entry, looked up): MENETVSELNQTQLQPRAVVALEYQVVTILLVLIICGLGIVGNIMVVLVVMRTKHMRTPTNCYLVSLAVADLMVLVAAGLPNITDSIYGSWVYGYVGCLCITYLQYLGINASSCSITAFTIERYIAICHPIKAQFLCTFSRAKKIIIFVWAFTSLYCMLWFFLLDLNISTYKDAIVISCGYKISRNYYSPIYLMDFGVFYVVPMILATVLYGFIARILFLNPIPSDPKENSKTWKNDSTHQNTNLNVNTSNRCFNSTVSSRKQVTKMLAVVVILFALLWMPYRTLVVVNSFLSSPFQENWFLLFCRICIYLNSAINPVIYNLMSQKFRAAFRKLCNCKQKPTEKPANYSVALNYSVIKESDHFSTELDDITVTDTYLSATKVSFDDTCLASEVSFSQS
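Enhancer read-out: after compound pinning and an initial kinetic agonist-mode read, an EC20 of TRH (10 nM final) was injected and fluo-8 calcium signal (Ex 480/Em 530) followed at 1 s/cycle for 100 cycles in TRHR-expressing cells.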
GLP-1R agonist = activates the human GLP-1 receptor; HEK293 GLP-1R CRE-luciferase, luminescence, 4-6 h; cells express a hypersensitive GLP-1R form; Potency, µM (series often up to 45.6 µM), hits mostly activators; 380,000 tested, 0.007% active; AID 624172
GLP1R inv ag = acts as inverse agonist at human GLP-1 receptor; P43220; 410,000 tested, 1.6% active; Potency, µM (top dose mostly 38.3 µM), most hits filed as inhibitors; HEK293 GLP-1R CRE-luciferase, luminescence, 24 h; GLP-1R form is constitutively active; also: nearly all actives have a fitted effect of over 55% in size
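Cells are plated, allowed 12 hours at 37 deg C, then treated with compounds for 24 hr before luciferase detection reagent is added and luminescence is read after 12 min at room temperature. The HEK293 line carries constitutively active GLP-1R with a cAMP-responsive reporter.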
PTHR1 agonist = agonists of human PTHR1 parathyroid hormone receptor; 410,000 tested, 0.075% active; Potency, µM (top dose mostly 115 µM), most hits filed as activators; HEK293 GP2 PTHR1 cells, GloSensor cAMP luminescence, 1 h; AID 743266; also: nearly all actives have a fitted effect of over 55% in size
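HEK-293-derived GP2 cells expressing PTHR1 and a GloSensor cAMP reporter, 3,000/well, plated overnight, given luciferin plus IBMX (each 0.5 mM as added) for 1 h at 37 °C, then compound for 1 h at 37 °C. Luminescence was read after 15 min at room temperature.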
TRHR agonist = agonists of human TRH receptor; 360,000 tested, 0.18% active; P34981; activation, % at 2 µM; TRHR cells, calcium flux fluo-8, FDSS agonist mode; in the data active = activation above about 30%
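Agonist-mode FDSS calcium read (Ex 480/Em 530, 1 s cycles) in 1536-well TRHR cells with fluo-8 dye, after 10-cycle baseline and 23 nL compound addition; TRH at EC20 (10 nM final) added afterwards for the enhancer phase.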
Large screens that a line does not name were inactive. Unless noted, calls follow the shape of the dose curve; as a rule, active = well fitted curve in the direction sought with a large enough effect; inconclusive = small, poorly fitted or top-dose-only effect, or another doubt; inactive = no such curve, though single readings can be large; an effect the other way counts as inactive or inconclusive.

CC(=O)n1cc(N(C(=O)CCl)c2ccc(Cl)cc2)c2ccccc21	HEK293 tox inconclusive, GLP1R inv ag 11µM
Cc1ccnc(NS(=O)(=O)c2ccc(NC(=O)c3ccc(Br)o3)cc2)n1	none
O=C(c1cn(-c2ccccc2)nc1-c1cccs1)N(CCO)Cc1ccccc1	GLP1R inv ag 11.2µM
COC(=O)C1=C(C)N(c2ccc(OC)cc2)C(C)=C(C(=O)OC)C1c1ccccc1	GLP1R inv ag 8.91µM
Cc1ccsc1/C=N/NC(=O)c1nnn(-c2nonc2N)c1CN(C)c1ccccc1	GLP1R inv ag 11µM
CCC(=O)Nc1ccc(S(=O)(=O)Nc2ccccn2)cc1	none
Cc1cc(OC(=O)c2ccc(S(=O)(=O)N3CCOCC3)cc2)c([N+](=O)[O-])c(=O)[nH]1	none
Cn1c(N)c(C(=O)N/N=C/c2ccccc2)sc1=S	HEK293 tox inconclusive, TRHR PAM 36
Cc1ccc(OCc2nnc(N)s2)cc1C	none
O=C(N[C@H]1CCC(=O)N([C@H](CSc2ccccc2)Cc2ccccc2)CC1)OCc1ccccc1	GLP1R inv ag inconclusive
Cc1cc(NCCCN2CCOCC2)n2nc(C)c(-c3ccccc3)c2n1	GLP1R inv ag 4.47µM
Cc1onc(-c2ccccc2Cl)c1C(=O)Nc1ccc(Cl)cn1	TRHR PAM 31.1, GLP1R inv ag inconclusive
CN(C)CCCN(C(=O)c1ccc(S(=O)(=O)N2CCCCCC2)cc1)c1nc2cc3c(cc2s1)OCO3	GLP1R inv ag 10µM (no result: TRHR PAM, TRHR agonist)
O=C(NCc1cccc(Cl)c1)c1cnn2c1NC(c1ccco1)CC2C(F)(F)F (stereo not given)	none
Cc1cc([N+](=O)[O-])ccc1NC(=O)C(C)[n+]1ccccc1 (stereo not given)	none
c1cncc(-c2nn[nH]n2)c1	TRHR PAM 40.3
Cc1ccc(CN(Cc2ccco2)C(=O)COc2ccc(Cl)cc2Cl)cc1	GLP1R inv ag inconclusive (no result: GLP-1R agonist)
Cc1cc(F)ccc1Nc1nc2ccc(Cl)cc2n2cnnc12	none (no result: GLP-1R agonist)
C#CC1(NC(=O)NC(C)(C)C)CCCCC1	none
COc1cccc(NC(=O)Cc2csc(NC(=O)Nc3ccccc3OC)n2)c1	HEK293 tox inconclusive, GLP1R inv ag 10µM
Nc1nc(N)c2cc(Sc3ccc(Cl)cc3)ccc2n1	HEK293 tox inconclusive, GLP1R inv ag inconclusive (no result: TRHR PAM, TRHR agonist)
Fc1ccc2[nH]c3c(c2c1)CN(C(=S)NCc1ccccc1)CC3	GLP1R inv ag 5µM
CN(CC(=O)Nc1ccc(N2CCOCC2)cc1)C(=O)CCCOc1ccc(Cl)cc1Cl	TRHR PAM 40.4
Cc1ccccc1Cn1c(CN2CCC(C(=O)NCCc3ccccc3)CC2)cc2ccccc21	GLP1R inv ag 11.2µM (no result: GLP-1R agonist)
CCCCCCNC(=O)c1cccc(-c2ccc(C)c3ccccc23)n1	GLP1R inv ag 11µM
Cc1nc(SCC(=O)NC2CCCCC2C)nc(C)c1C (stereo not given)	none (no result: TRHR PAM, TRHR agonist)
COCCCNC(=O)CCc1nnc2ccc(N3CCC(C)CC3)nn12	none
Cc1ccccc1NC(=O)c1ccc(-c2ccc(Cl)cc2Cl)o1	GLP1R inv ag inconclusive
Cc1cccc(C2=NN(c3ccccc3)[C@@H](C(=O)N3CCOC3=O)[C@@H]2c2ccc(Cl)cc2)c1	GLP1R inv ag inconclusive (no result: TRHR PAM, TRHR agonist)
Cc1c(Br)c([N+](=O)[O-])nn1C(C)C(=O)N1CCCc2ccccc21 (stereo not given)	GLP1R inv ag 10µM
Cc1nc2c(-c3ccc(F)cc3)c(C)nn2c(C)c1CCC(=O)NC(C)CCc1ccco1 (stereo not given)	GLP1R inv ag 7.08µM
CCC(C)(C)C1CCc2[nH]nc(C(=O)N/N=C(\C)c3ccco3)c2C1 (stereo not given)	HEK293 tox inconclusive, GLP1R inv ag inconclusive
COc1ccccc1NC(=O)c1cc2n(n1)C(C(F)(F)F)CC(c1ccc3c(c1)OCO3)N2 (stereo not given)	GLP1R inv ag 2µM
CCN1CCN(CCCNC(=O)c2cc3c(s2)-c2ccccc2OC3)CC1	HEK293 tox inconclusive, GLP1R inv ag inconclusive
Cc1ccccc1Cn1nc(C)c(NC(=O)c2cc(CC(C)C)on2)c1C	GLP1R inv ag inconclusive
